Results: PubChem BioAssay (NCI)
This is part of a sample that, as a whole, favours compounds with a hit. Of some 83,000 tested, about 20% had one in any assay.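 Interpretation: 100, growth as untreated; towards 0, rising growth inhibition; 0, no net growth; 0 to -100, cell death. Compounds scoring below 10 were considered active.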 Values without a mark were called inactive. The source made the active and inactive calls.

How the values were obtained:
Experiment in all cases: NCI-60 one-dose screen, 48 h (100 = growth as untreated, 0 = no growth, -100 = all killed)
Conditions in all cases: 10 µM
HCT-15 colon = tested on: HCT-15 colon
HT29 colon = tested on: HT29 colon
SNB-75 CNS = tested on: SNB-75 CNS
SNB-19 CNS = tested on: SNB-19 CNS
U251 CNS = tested on: U251 CNS
SK-MEL-5 melanoma = tested on: SK-MEL-5 melanoma
UACC-62 melanoma = tested on: UACC-62 melanoma
LOX IMVI melanoma = tested on: LOX IMVI melanoma
SK-MEL-28 melanoma = tested on: SK-MEL-28 melanoma
SK-MEL-2 melanoma = tested on: SK-MEL-2 melanoma
SN12C renal = tested on: SN12C renal
UO-31 renal = tested on: UO-31 renal
TK-10 renal = tested on: TK-10 renal
ACHN renal = tested on: ACHN renal
CAKI-1 renal = tested on: CAKI-1 renal
A498 renal = tested on: A498 renal
CCRF-CEM leukemia = tested on: CCRF-CEM leukemia
MOLT-4 leukemia = tested on: MOLT-4 leukemia
EKVX NSCLC = tested on: EKVX NSCLC
PC-3 prostate = tested on: PC-3 prostate

SMILES	growth (HCT-15 colon)	growth (HT29 colon)	growth (SNB-75 CNS)	growth (SNB-19 CNS)	growth (U251 CNS)	growth (SK-MEL-5 melanoma)	growth (UACC-62 melanoma)	growth (LOX IMVI melanoma)	growth (SK-MEL-28 melanoma)	growth (SK-MEL-2 melanoma)	growth (SN12C renal)	growth (UO-31 renal)	growth (TK-10 renal)	growth (ACHN renal)	growth (CAKI-1 renal)	growth (A498 renal)	growth (CCRF-CEM leukemia)	growth (MOLT-4 leukemia)	growth (EKVX NSCLC)	growth (PC-3 prostate)
O=C(CCl)N1c2ccccc2Sc2ccc3ccccc3c21	-51.3% (active)	-76.1% (active)	3.3% (active)	69.7%	0.19% (active)	22.9%	-0.738% (active)	-78.3% (active)	19.6%	-25.5% (active)	-49.1% (active)	-89.8% (active)	-57.7% (active)	-89.1% (active)	-52.8% (active)	-90.2% (active)	-15.1% (active)	-9.38% (active)	–	–
CC(C)C[C@H](NC(=O)CCn1ccc2ccccc2c1=O)B(O)O	61.7%	25.7%	77.8%	66.1%	68.2%	29.1%	33.3%	40.6%	36.9%	63.8%	63.7%	57.3%	–	28.6%	45.6%	–	12%	5.52% (active)	–	–
CCN1CCN(c2nc(NNC(=O)c3cccc(OC)c3)nc(N3CCN(C(c4ccccc4)c4ccccc4)CC3)n2)CC1	15.4%	9.36% (active)	61.9%	78.1%	41.8%	53.5%	73.5%	7.34% (active)	63.2%	75%	61%	27.5%	79.7%	56.1%	42.2%	75.3%	–	23.8%	–	–
O=C(COCc1c(-c2ccccc2)no[n+]1[O-])Nc1nc(-c2ccc(Cl)cc2)cs1	103%	105%	98.6%	107%	103%	95.6%	99.6%	95.8%	111%	105%	100%	80.8%	113%	112%	105%	97.9%	90.5%	102%	–	–
Nc1ccn([C@@H]2O[C@H](COP(=O)(O)O[C@@H]3C[C@H](n4cc(F)c(=O)[nH]c4=O)O[C@@H]3COP(=O)(O)O[C@@H]3C[C@H](n4cc(F)c(=O)[nH]c4=O)O[C@@H]3COP(=O)(O)O[C@@H]3C[C@H](n4cc(F)c(=O)[nH]c4=O)O[C@@H]3COP(=O)(O)O[C@@H]3C[C@H](n4cc(F)c(=O)[nH]c4=O)O[C@@H]3COP(=O)(O)O[C@@H]3C[C@H](n4cc(F)c(=O)[nH]c4=O)O[C@@H]3COP(=O)(O)O[C@@H]3C[C@H](n4cc(F)c(=O)[nH]c4=O)O[C@@H]3COP(=O)(O)O[C@@H]3C[C@H](n4cc(F)c(=O)[nH]c4=O)O[C@@H]3COP(=O)(O)O[C@@H]3C[C@H](n4cc(F)c(=O)[nH]c4=O)O[C@@H]3COP(=O)(O)O[C@@H]3C[C@H](n4cc(F)c(=O)[nH]c4=O)O[C@@H]3COP(=O)(O)O[C@@H]3C[C@H](n4cc(F)c(=O)[nH]c4=O)O[C@@H]3COP(=O)(O)OCCOCCOCCOCCOCCOCCO)[C@H](O)C2O)c(=O)n1 (stereo not given in full)	44.6%	47.1%	86.3%	56.6%	30.3%	2.12% (active)	25.6%	25.2%	52.3%	60.2%	–	13.5%	56.3%	11.7%	26.7%	46.5%	21.4%	26.8%	52%	–
O=C(O)c1ccc(CNc2ccc(C(=O)CCl)cc2)cc1	94.9%	96.4%	93.1%	103%	93.8%	97.9%	95.3%	77.9%	95.2%	96.6%	99.3%	106%	104%	99.3%	86.7%	61.4%	48.7%	87.9%	–	–
COc1ccc2nc(NC(=O)Nc3c(F)cccc3F)sc2c1	101%	–	118%	97.2%	95%	91.2%	94.4%	106%	103%	114%	–	102%	–	106%	104%	87.9%	–	98.3%	102%	95%
O=c1oc2cc(OS(=O)(=O)C3CC3)ccc2c2c1CCCCCC2	72.8%	–	98.7%	88.2%	79.1%	37.3%	71.3%	85.8%	93.7%	103%	82.8%	83.4%	121%	82.1%	79.4%	63.8%	64.4%	65.6%	–	68.7%
COc1ccc(N2CCN(c3nc(-c4ccccc4)c(C#N)c(=O)[nH]3)CC2)cc1	99.4%	–	73.2%	103%	95.6%	–	94.8%	99.4%	110%	120%	96.7%	71.4%	115%	99%	98.6%	87.9%	80.1%	93.5%	–	–
Cc1ccc([P+](Cc2ccccc2)(c2ccccc2)c2ccccc2)cc1	87.4%	–	6.53% (active)	24.7%	10.1%	-43% (active)	1.54% (active)	16.8%	24.4%	-29.1% (active)	19.3%	68.7%	12.3%	60.6%	76.7%	23%	13.6%	6.83% (active)	–	2.37% (active)
O=C(OCC1OC(n2cc(C(F)(F)F)c(=O)[nH]c2=O)CC1OC(=O)c1ccc([N+](=O)[O-])cc1)c1ccc([N+](=O)[O-])cc1 (stereo not given)	87%	–	90.8%	94.5%	76.1%	–	30.7%	64.2%	86.9%	78%	43.4%	50.3%	86.7%	16%	38.6%	60.6%	–	77.4%	107%	71.7%
CC(=O)Nc1nc(C)c(C(=O)NNC=O)s1	99.5%	–	94.8%	117%	109%	104%	97.1%	104%	104%	62.7%	98.7%	100%	–	108%	109%	104%	101%	98.1%	101%	91.6%
C/C=C\COc1cc(C)c(Cl)cc1Cl	109%	–	88.9%	97.3%	94.6%	99.6%	100%	106%	104%	120%	94.7%	84.8%	125%	128%	98.8%	101%	95%	108%	–	98.5%
COc1cc(C2=Nc3c/c(=C\c4c(O)[nH]c5ccc(Cl)cc45)ccc3=N2)cc(OC)c1OC	24.8%	–	50.1%	-30.9% (active)	-90.6% (active)	-92.2% (active)	31.8%	2.31% (active)	-35.7% (active)	31.1%	–	35.5%	35%	73.2%	50.4%	93.4%	8.61% (active)	10.3%	77.7%	21.7%
CN(C)c1ccc2cc(-c3cc4c(oc3=O)-c3ccccc3OC4O)c(=O)oc2c1 (stereo not given)	7.71% (active)	–	24%	36.7%	30%	-34% (active)	33.4%	-32.4% (active)	64.5%	-38.2% (active)	57.9%	–	-36.4% (active)	4.78% (active)	-4.81% (active)	13.2%	-20.5% (active)	-64.7% (active)	22.6%	-5.5% (active)
COc1cc2nc(Sc3sc(N)nc3C)n(-c3ccc(Oc4ccccc4)cc3)c(=O)c2cc1OC	79.9%	–	86.7%	105%	87.6%	76.8%	81.4%	78.3%	97.9%	107%	79.7%	76.1%	98.1%	81.5%	94.1%	82.1%	64.5%	54%	–	65.2%
